Screens: PubChem BioAssay, several laboratories
GAA850 FXN act: increases GAA850 frataxin promoter reporter activity. HEK293 lucGAA850 FXN promoter luciferase reporter, 24 h; percent of 10 µM SAHA response. activation, % at 6 µM. 0.56% of 360,000 active;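 active means activation above the average of all compounds screened plus 3 SD, cutoff fixed separately per campaign, cut at about 7.5% in these data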;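 further: 0% = DMSO wells and 100% = 10 µM SAHA wells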
HSF1 activator: increases HSF-1 driven luciferase reporter signal; activation, % at 9 µM; 1.7% of 300,000 active; NIH3T3-HGL HSF-1 luciferase reporter, MG132, 8 h; 100% = twice DMSO control signal; AID 504408;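 active means mean replicate activation of at least 50% with a set share of replicates each reaching 50%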;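 further: 0% = median of the neutral control wells and 100% = twice that signal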
AHR activator: activators of human aryl hydrocarbon receptor; AHR-responsive luciferase reporter cells, luminescence; activation, % at 5 µM; 2.5% of 320,000 active; in the data active means activation above about 47%;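 further: 0% = vehicle wells and 100% = reference agonist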
Target sequence (P35869 whole entry, looked up): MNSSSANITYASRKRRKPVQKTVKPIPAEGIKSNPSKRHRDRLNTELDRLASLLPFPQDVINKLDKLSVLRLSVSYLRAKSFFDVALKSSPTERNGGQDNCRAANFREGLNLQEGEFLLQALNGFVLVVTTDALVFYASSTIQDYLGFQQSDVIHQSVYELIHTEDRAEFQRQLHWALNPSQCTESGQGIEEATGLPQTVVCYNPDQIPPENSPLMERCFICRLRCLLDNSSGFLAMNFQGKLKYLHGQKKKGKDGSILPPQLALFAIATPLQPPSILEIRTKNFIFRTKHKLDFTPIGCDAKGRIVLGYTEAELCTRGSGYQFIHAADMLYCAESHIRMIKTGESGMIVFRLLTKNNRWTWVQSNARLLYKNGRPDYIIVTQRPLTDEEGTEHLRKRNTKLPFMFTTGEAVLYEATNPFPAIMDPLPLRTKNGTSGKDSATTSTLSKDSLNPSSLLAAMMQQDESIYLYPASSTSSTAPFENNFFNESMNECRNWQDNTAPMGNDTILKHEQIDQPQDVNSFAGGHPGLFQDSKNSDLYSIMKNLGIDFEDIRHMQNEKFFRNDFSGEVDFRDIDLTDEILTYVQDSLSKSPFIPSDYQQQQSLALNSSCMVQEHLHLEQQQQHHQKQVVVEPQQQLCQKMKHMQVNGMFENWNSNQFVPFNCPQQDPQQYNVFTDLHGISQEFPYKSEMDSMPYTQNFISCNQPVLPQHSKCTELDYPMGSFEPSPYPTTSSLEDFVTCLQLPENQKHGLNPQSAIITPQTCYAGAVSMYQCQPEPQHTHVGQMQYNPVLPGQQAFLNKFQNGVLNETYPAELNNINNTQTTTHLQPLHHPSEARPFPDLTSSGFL
HSF1 inh: HSF1 inhibition; AID 2098; NIH3T3-HGL HSE-luciferase, MG132-induced, luminescence 8 h; active compounds read low; 0.77% of 300,000 active; activity change, negative = inhibition, % at 7.5 µM (by protocol);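 active means more than half of replicate wells show activity change below -50%, luminescence cut by over half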;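 further: luciferase reports HSF-1 transcriptional activity via heat shock element; 0% = median of DMSO wells and -100% = zero luminescence signal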
DAX1 inh: inhibits human nuclear receptor DAX1. 0.99% of 340,000 active. HEK293 Gal4-DAX1 luciferase reporter, luminescence. P51843. inhibition, % at 6.75 µM;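 active means inhibition above the mean over all tested compounds plus 3 SD, cut at about 4.2% in these data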;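 further: 0% = DAX1-transfected cells with DMSO and 100% = empty-vector control cells with DMSO; inhibition shows as a rise in luminescence from relieved DAX1 repression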
Numbers without * were called inactive; / = no result shown. Rows were chosen to be rich in hits. Some 5.4% of all compounds tested hit in one or more screens of this group.

SMILES | GAA850 FXN act | HSF1 activator | AHR activator | HSF1 inh | DAX1 inh
Cc1ccnc(NC(=O)c2cc([N+](=O)[O-])cc([N+](=O)[O-])c2)c1 | -2.1 | 6.2 | 14.6 | 1.5 | -0.8
c1ccc(-[n+]2nc(Nc3cccc4ccccc34)sc2-c2c3ccccc3cc3ccccc23)cc1 | -1.9 | / | 62.3* | / | -2.3
O=C(Cc1ccc(Cl)cc1)N/N=C/c1cccc(O)c1 | -1.4 | 13.5 | 2.8 | 1.2 | -0.9
CCC(=O)Nc1cccc(-c2cn3ccsc3n2)c1 | 1.7 | 0.7 | 53.8* | -5.7 | -0.5
N/C(=N\OC(=O)c1cc(Cl)ccc1Cl)c1cccnc1 | 3.8 | 32.2 | 34.2 | 13.9 | -0.5
CNC(=S)N/N=C/c1ccc2c(c1)OCCO2 | 5.8 | 17.5 | 6.6 | 9.3 | 2.1
S=c1[nH]nc(COc2ccccc2)n1/N=C/C(Cl)=C/c1ccccc1 | 3.2 | 150.9* | 1.2 | 109.4 | -0.1
CCc1ccccc1NC(=O)CSc1n[nH]c(C)c1[N+](=O)[O-] | -0.4 | 11.1 | -0.4 | -4.8 | 5.3*
Cc1cccc(N=C2NC(=O)/C(=C3/C(=O)N(C)c4ccccc43)S2)c1C | -1.0 | -4.7 | 68.2* | 6.0 | -0.3
O=C(CSc1nnc(-c2ccccc2)o1)N1CCCCC1 | 3.1 | 10.2 | -2.7 | 10.6 | 1.5
[O-][n+]1cccc2c(Br)cc(Br)c(O)c21 | 1.3 | 6.0 | 19.5 | 7.1 | 4.5*
O=C(N/N=C/c1cccnc1)c1ccc(Cn2cc([N+](=O)[O-])cn2)o1 | -0.1 | 3.0 | 62.5* | 7.7 | -0.4
COc1cc(C)ccc1OCc1cc(C(=O)N(Cc2nccn2C)C(C)C)no1 | 3.4 | 57.9* | 19.8 | 12.7 | 0.9
COC1CCN(C(=O)c2cc(COc3cc(C)ccc3C)on2)CC1 | 1.1 | / | / | / | 1.3
O=C(O)c1ccc(-c2ccccc2)[nH]c1=O | 0.2 | -7.2 | 0.7 | -0.1 | 5.4*
Cc1ccc(NC(=O)N2CCc3ccccc3C2)cc1C | 1.4 | -2.5 | / | 8.3 | 1.9
Cc1ccnc(NS(=O)(=O)c2ccc(NC(=O)COc3ccccc3)cc2)n1 | 0.9 | -91.0 | -0.1 | -87.9* | 1.7
CCCN(CCC)CCNC(=O)C1c2ccccc2C(=O)N2CCc3ccccc3C12 (stereo not given) | -1.1 | -40.1 | 7.6 | -19.9 | 1.1
CCC(C)N(C(=O)CSc1nnc(-c2ccco2)n1C)C1CCS(=O)(=O)C1 (stereo not given) | 1.1 | -5.1 | -1.9 | -0.9 | 4.6*
Cc1ccc(Cc2cnc(NC(=O)c3cccs3)s2)cc1 | 4.6 | 64.6* | 25.9 | 34.1 | 2.4
CN(C)CCNC(=O)/C(=C/c1ccc(-c2cccc([N+](=O)[O-])c2)o1)NC(=O)c1ccccc1 | -1.6 | 21.1 | 1.4 | -3.2 | -1.0
Cc1[nH]c2ccccc2c1/C=N/NC(N)=S | -0.4 | -6.3 | 4.9 | 1.5 | -0.5
CCCCNc1cc(=O)n(C)c(=O)[nH]1 | 1.5 | -6.6 | 2.2 | -3.4 | 8.1*
N=C1C(c2nc3ccccc3s2)=C(O)CN1C1CCCCC1 | 1.2 | 53.9* | 17.0 | 26.4 | 0.9
CCCNC(=O)c1c[nH]c2ccc(S(=O)(=O)N(C)c3ccc(OCC)cc3)cc2c1=O | / | -1.1 | 54.2* | 1.8 | /
SMILES | GAA850 FXN act | HSF1 activator | AHR activator | HSF1 inh | DAX1 inh
CCCC(=O)Nc1cccc(Oc2nc(C)cc(C)c2C#N)c1 | 1.1 | 3.2 | 58.4* | -6.4 | -0.9
C/C(Cn1nc([N+](=O)[O-])cc1C)=N\NC(=O)COc1c(Cl)cc(Cl)cc1Cl | 0.6 | -10.4 | 1.0 | -2.8 | -1.2
CC(=O)NC(c1cccc(F)c1)c1nc(-c2csc3ccccc23)cs1 (stereo not given) | -1.9 | / | / | / | /
C/C(=N\Nc1nc2ccccc2[nH]1)c1ccc(Cl)s1 | 2.6 | 6.0 | 72.9* | 9.8 | -0.5
COCCNC(=O)C(=O)NNS(=O)(=O)c1ccc(Cl)cc1 | 0.5 | 4.5 | -1.1 | -2.6 | 4.5*
CC(C)CN(C(=O)C1COc2ccccc2O1)c1c(N)n(CC(C)C)c(=O)[nH]c1=O (stereo not given) | 0.6 | / | -0.7 | / | 2.5
COCCNC(=S)N/N=C(\C)c1cc2ccccc2o1 | 1.4 | 31.9 | 68.2* | 13.0 | 0.1
Cn1c(-c2ccccc2)cnc1SCc1nc2ccccc2c(=O)[nH]1 | 6.2 | 104.3* | 5.5 | 67.0 | 1.3
CC(=O)N/C(N)=N/c1nc2cc([N+](=O)[O-])ccc2o1 | 2.3 | 71.9* | -4.0 | 22.7 | 4.1
COc1cccc(/C=N/NC(=O)COc2cccc3cccnc23)c1O | -0.4 | 24.4 | 6.5 | 5.2 | -0.3
COc1cc(NC(=O)CCCNC(=O)c2ccc(Cl)cc2)cc(OC)c1OC | 0.3 | 28.2 | 2.1 | 2.3 | -0.7
CCCCOC(=O)CSc1nnc(-c2ccc(Cl)cc2Cl)o1 | 0.1 | -13.7 | -0.3 | -3.3 | -0.3
O=C(NC1CCCC1)C(c1ccccc1)N(Cc1ccccc1)C(=O)c1csnn1 (stereo not given) | -0.9 | 10.2 | -1.2 | 0.3 | 0.0
Cc1cccc(-n2nc(CC#N)c(C#N)c2N)c1 | 1.4 | -3.7 | 14.5 | -4.2 | -0.9
CC1(C(=O)NS(=O)(=O)c2ccc(C#N)cc2)CCN1C(=O)c1ccccc1CCc1ccccc1 (stereo not given) | -0.4 | / | / | / | /
O=C(c1cc(F)c(F)cc1Cl)N1CCN(c2ncccn2)CC1 | 3.0 | -15.5 | 3.9 | -7.2 | 0.5
CCCOc1ccc(C(=O)CCNC(Cc2c[nH]c3ccccc23)C(=O)O)cc1 (stereo not given) | 3.5 | -0.3 | 6.2 | 2.2 | 0.2
COc1ccc(C2C(=O)NN=C2C)cc1 (stereo not given) | 0.3 | / | / | / | 5.3*
CCOc1ccc(/C=N/n2c(-c3ccccc3)n[nH]c2=S)cc1 | 1.4 | -2.0 | 19.7 | -14.2 | 5.8*
COc1ccccc1N1CCN(/N=C/c2cccc(Cl)c2)CC1 | 3.8 | 60.1* | -2.9 | 16.0 | 1.4
CC1Cc2nc(SCC(=O)Nc3nc4ccccc4s3)n(C)c(=O)c2S1 (stereo not given) | 2.0 | 17.9 | 60.3* | 0.5 | -0.8
Cc1ccnc(NS(=O)(=O)c2ccc(NC(=O)c3ccccc3F)cc2)n1 | 0.4 | 9.6 | 58.1* | -1.4 | -0.2
CCN(CC)CCCNC(=O)c1[nH]c2ccccc2c1Sc1ccc(Cl)cc1 | 0.8 | 19.0 | 16.6 | -0.6 | -0.8
Cc1ccc(Nc2nc3ccccc3n3nnnc23)cc1 | 3.6 | -16.2 | 51.6* | -13.4 | 2.0
COc1ccc(N2CCN(S(=O)(=O)c3cc4c(cc3C)N(C(C)=O)CCO4)CC2)cc1 | -1.1 | -66.7 | 0.3 | -58.1* | -0.4
c1ccc2c(-c3cccc4nccn34)cncc2c1 | 0.2 | / | / | / | /
O=C(Nc1cc(Cl)ccc1N1CCOCC1)c1cccnc1Cl | 0.0 | 12.1 | 70.3* | -4.0 | -0.4
Cc1ccc(S(=O)(=O)N(C)CC(=O)N2CCCCCCC2)cc1 | -0.3 | -1.7 | -1.8 | 0.6 | -1.5
